{"source": "ChEMBL document CHEMBL4808148", "about": "“HDAC6 screening dataset using tau-based substrate in an enzymatic assay yields selective inhibitors and activators” (2021)", "note": "Hit rate of the full screen: of about 5,600 compounds, about 390 (7%) showed an effect of 50% or more. Many of the other results were omitted from the sample, so strong results are more common in it than they were.", "data": [{"target": "T1, Protein deacetylase HDAC6 (Homo sapiens) (UniProt Q9UBN7)", "T1 sequence (whole entry)": "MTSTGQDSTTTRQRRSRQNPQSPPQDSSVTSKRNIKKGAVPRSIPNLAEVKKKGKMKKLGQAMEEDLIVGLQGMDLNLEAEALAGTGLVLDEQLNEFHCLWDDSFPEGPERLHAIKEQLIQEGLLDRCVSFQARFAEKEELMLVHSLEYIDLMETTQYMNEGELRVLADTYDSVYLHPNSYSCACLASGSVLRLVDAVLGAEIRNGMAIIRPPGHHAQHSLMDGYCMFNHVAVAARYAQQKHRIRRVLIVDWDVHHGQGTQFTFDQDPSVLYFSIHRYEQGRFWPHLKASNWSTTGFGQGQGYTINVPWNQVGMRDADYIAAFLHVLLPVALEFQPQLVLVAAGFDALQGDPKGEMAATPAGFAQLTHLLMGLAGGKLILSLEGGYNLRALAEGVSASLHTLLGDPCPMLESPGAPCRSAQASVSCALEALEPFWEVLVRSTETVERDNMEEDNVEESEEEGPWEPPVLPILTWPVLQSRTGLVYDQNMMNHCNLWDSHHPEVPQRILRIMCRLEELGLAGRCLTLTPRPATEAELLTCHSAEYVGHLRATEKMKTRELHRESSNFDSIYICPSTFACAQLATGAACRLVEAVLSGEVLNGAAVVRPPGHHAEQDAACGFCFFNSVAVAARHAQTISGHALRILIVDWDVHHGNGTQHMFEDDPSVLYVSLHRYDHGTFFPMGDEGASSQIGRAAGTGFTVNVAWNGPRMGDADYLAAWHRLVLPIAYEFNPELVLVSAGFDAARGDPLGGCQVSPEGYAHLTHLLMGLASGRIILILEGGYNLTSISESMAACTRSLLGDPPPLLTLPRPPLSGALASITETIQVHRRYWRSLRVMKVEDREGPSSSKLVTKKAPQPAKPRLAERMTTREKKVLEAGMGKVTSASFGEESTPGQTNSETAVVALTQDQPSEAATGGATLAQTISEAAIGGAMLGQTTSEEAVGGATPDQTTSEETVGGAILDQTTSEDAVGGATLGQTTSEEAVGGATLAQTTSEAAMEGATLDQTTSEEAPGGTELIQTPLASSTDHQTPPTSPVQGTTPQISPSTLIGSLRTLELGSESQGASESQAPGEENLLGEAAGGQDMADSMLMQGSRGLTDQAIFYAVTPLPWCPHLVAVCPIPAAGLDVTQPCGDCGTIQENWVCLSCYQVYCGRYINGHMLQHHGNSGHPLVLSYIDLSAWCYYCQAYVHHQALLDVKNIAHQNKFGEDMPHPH", "details": "at 10 µM", "units": {"inhibition": "%"}, "values": [{"compound": "CC(C)C[C@@H](C(=O)N[C@H](C(=O)OC1CCCC1)c1ccccc1)[C@H](O)C(=O)NO", "inhibition": -7.78}, {"compound": "[K+]", "inhibition": 17.5}, {"compound": "COc1ccc2[nH]c([S@@+]([O-])Cc3ncc(C)c(OC)c3C)nc2c1", "inhibition": 26.7}, {"compound": "CCCCCCCCCCCCCCCCCCCCCC(=O)O", "inhibition": -9.27}, {"compound": "Cc1ccc(-c2ccc(C)cn2)nc1", "inhibition": 100}, {"compound": "C=CCSCC1Nc2cc(Cl)c(S(N)(=O)=O)cc2S(=O)(=O)N1", "note": "(configuration not stated)", "inhibition": 12}, {"compound": "Nc1ccc(F)cc1NC(=O)c1ccc(CNC(=O)/C=C/c2cccnc2)cc1", "inhibition": -6.65}, {"compound": "C[C@H](NCc1ccc(OCc2cccc(F)c2)cc1)C(N)=O", "inhibition": 83.6}, {"compound": "CCOC(=O)c1ncc2[nH]c3cccc(OC(C)C)c3c2c1C", "inhibition": -0.9}, {"compound": "NC1=NCC2c3ccccc3Cc3ccccc3N12", "note": "(configuration not stated)", "inhibition": 4.93}, {"compound": "O=C(O)CCc1c[nH]c2ccccc12", "inhibition": 6.28}, {"compound": "COc1ccc(-c2oc3cc(OC)ccc3c2C(=O)c2ccc(C#N)cc2)cc1", "inhibition": 1.66}, {"compound": "CCCCc1nn(-c2ccccc2C(F)(F)F)c(=O)n1Cc1ccc(-c2ccccc2S(=O)(=O)NC(=O)c2sccc2C)cc1", "inhibition": 30.6}, {"compound": "CCOC(=O)c1c(C)n(C)c2ccc(O)cc12", "inhibition": 60.5}, {"compound": "O=C(O)CCN(O)C(=O)CCCCCCCCC1CC1", "inhibition": 37.2}, {"compound": "O=C(OCCOCCO)c1ccccc1Nc1cccc(C(F)(F)F)c1", "inhibition": 46.4}, {"compound": "COC(=O)Nc1nc2cc(C(=O)c3ccc(F)cc3)ccc2[nH]1", "inhibition": 1.02}, {"compound": "O=c1[nH]c2ccccc2n1CCCN1CCN(C(c2ccccc2)c2ccccc2)CC1", "inhibition": -9.27}, {"compound": "CN(C(=O)CCCOc1ccc2[nH]c(=O)ccc2c1)C1CCCCC1", "inhibition": -1.06}, {"compound": "COc1ccccc1N1CCN(CCCCN2C(=O)c3ccccc3C2=O)CC1", "inhibition": 0.28}, {"compound": "CNC(=O)c1cc2c(cn1)[nH]c1ccccc12", "inhibition": 71.2}, {"compound": "Cc1c(OCc2cccc(-c3ccc(C(=O)O)cc3)c2)cc2c(c1C)C(=O)C(C1CCCC1)C2", "note": "(configuration not stated)", "inhibition": -0.56}, {"compound": "O=C(O)c1c2ccccc2cc2ccccc12", "inhibition": 22.9}, {"compound": "Cc1ccc(Sc2ccccc2N2CCNCC2)c(C)c1", "inhibition": -7.14}, {"compound": "O=C(O)C1=CCNCC1", "inhibition": 5.63}, {"compound": "CC(C)(C)NC(=O)[C@@H]1CN(Cc2cccnc2)CCN1C[C@@H](O)C[C@@H](Cc1ccccc1)C(=O)N[C@H]1c2ccccc2C[C@H]1O", "inhibition": 1.38}, {"compound": "CC(C)c1c(NC(=O)Nc2ccc(Cl)cc2)c(=O)n(-c2ccccc2)n1C", "inhibition": -4.84}, {"compound": "COc1cccc(-c2ccc(NC(=O)C3=C(C(=O)O)CCC3)c(F)c2)c1", "inhibition": 43.2}, {"compound": "CCCC1(CCC)CCC2(CCN(CCCN(CC)CC)C2)CC1", "inhibition": -1.4}, {"compound": "Oc1cc(O)c2c(c1)O[C@H](c1ccc(O)c(O)c1)[C@H](O)[C@H]2c1c(O)cc(O)c2c1O[C@H](c1ccc(O)c(O)c1)[C@H](O)C2", "inhibition": 11}, {"compound": "O=C(N/N=C/c1ccc(O)c(O)c1)c1cc2ccccc2cc1O", "inhibition": 59.7}, {"compound": "CCCCCCC[N+](CC)(CC)CCCCc1ccc(Cl)cc1", "inhibition": 11}, {"compound": "CCCCCCCN(CC)CCCC(O)c1ccc(NS(C)(=O)=O)cc1", "note": "(configuration not stated)", "inhibition": 30.4}, {"compound": "Cc1nc(C#Cc2ccnc(Cl)c2)c(C)n1-c1ccc(F)cc1", "inhibition": 5.29}, {"compound": "Nc1nccc2c1ncn2[C@@H]1C=C(CO)[C@@H](O)[C@H]1O", "inhibition": -4.17}, {"compound": "O=C(Nc1ccccc1-c1cn2c(CN3CCNCC3)csc2n1)c1cnc2ccccc2n1", "inhibition": 55.6}, {"compound": "NC(=O)c1ccc([N+](=O)[O-])cc1Cl", "inhibition": 8.11}, {"compound": "CCC[C@@H](NC(=O)N1C(=O)C(CC)(CC)[C@@H]1Oc1ccc(C(=O)N2CCN(C)CC2)cc1)c1ccc2c(c1)OCO2", "inhibition": 9.19}, {"compound": "O=C(c1ccc(OCCN2CCCCC2)cc1)c1c(-c2ccc(O)cc2)sc2cc(O)ccc12", "inhibition": 38.5}, {"compound": "Cn1ncc(Cl)c1-c1cc(C(=O)N[C@H](CN)Cc2cccc(F)c2)sc1Cl", "inhibition": -7.69}, {"compound": "O=C(Nc1c(Cl)cncc1Cl)c1ccc(OC(F)F)c(OCC2CC2)c1", "inhibition": -1.25}, {"compound": "O=C(/C=C/c1ccc(O)c(O)c1)c1ccc(O)cc1O", "inhibition": 97.5}, {"compound": "CCOC(=O)c1cc2ccc(O)cc2oc1=O", "inhibition": 55.9}, {"compound": "CCCCOc1cc(C(=O)OCCN(CC)CC)ccc1N", "inhibition": 16.8}, {"compound": "O=C1CNC(=O)CN1", "inhibition": 16.6}, {"compound": "COc1ccccc1C(=O)Nc1cccc(NC(=O)c2cccc(C)c2)c1", "inhibition": 63.7}, {"compound": "CC(=O)C(=Cc1cc(O)c(O)c([N+](=O)[O-])c1)C(C)=O", "inhibition": 13.4}, {"compound": "Cc1ncc(C[n+]2csc(CCO)c2C)c(N)n1", "inhibition": 53}, {"compound": "COC(c1ccccc1)(c1ccccc1)[C@H](Oc1nc(C)cc(C)n1)C(=O)O", "inhibition": -8.71}, {"compound": "CCC(=O)c1ccc(O)cc1", "inhibition": 7.92}, {"compound": "CN(C)CCOC(=O)COc1ccc(Cl)cc1", "inhibition": 1.19}, {"compound": "CC(C)c1ccc(CC(=O)N2CCC[C@@H](c3cccc(OC(C)(C)C(=O)O)c3)C2)cc1", "inhibition": 24.2}, {"compound": "C/N=C(/NC#N)NCCSCc1csc(NC(=N)N)n1", "inhibition": 4.88}, {"compound": "CCN(CC)C(C)CN1c2ccccc2Sc2ccccc21", "note": "(configuration not stated)", "inhibition": 11.7}, {"compound": "CC[S+]([O-])c1nc(-c2cccc(OCc3ccccc3)c2)cc(C(F)(F)F)n1", "note": "(configuration not stated)", "inhibition": 21.6}, {"compound": "COC1/C=C\\OC2(C)Oc3c(C)c(O)c4c(O)c(cc(O)c4c3C2=O)NC(=O)/C(C)=C\\C=C/C(C)C(O)C(C)C(O)C(C)C(OC(C)=O)C1C", "note": "(configuration not stated)", "inhibition": 5.48}, {"compound": "CC(N)(C(=O)O)c1ccc(-c2nnn[nH]2)cc1", "note": "(configuration not stated)", "inhibition": -2}, {"compound": "Nc1nc(-c2nn(Cc3ccccc3F)c3ncccc23)ncc1C1CC1", "inhibition": 34.9}, {"compound": "NC(=O)NC1NC(=O)NC1=O", "note": "(configuration not stated)", "inhibition": 1.79}, {"compound": "CCCCn1ccc(N2CCC(c3ccccc3)CC2)c(Cl)c1=O", "inhibition": 59.9}, {"compound": "C#CCN[C@@H]1CCc2ccccc21", "inhibition": 54}, {"compound": "CC(C)[C@H](C(=O)Nc1ccc(C(=O)NO)cc1)c1ccccc1", "inhibition": 101}, {"compound": "NC(=O)[C@H]1CCS[C@@H]2C[C@]3(CCCN3C(=O)Cc3ccc(NC(=O)COc4ccc(Cl)cc4Cl)cc3)C(=O)N12", "inhibition": 3.16}, {"compound": "C/C=C(/C(=C/C)c1ccc(O)cc1)c1ccc(O)cc1", "inhibition": 0.77}, {"compound": "Nc1ccc(-c2nc3ccc(-c4nc5ccc(N)cc5[nH]4)cc3[nH]2)cc1", "inhibition": 61.9}, {"compound": "O=C(O)c1cc(O)c2c(c1)C(=O)c1cccc(O)c1C2=O", "inhibition": 24.6}, {"compound": "COc1cc2ncc(-c3ccccc3)nc2cc1OC", "inhibition": 97.8}]}]}
